For orientation: cell viability means a read-out of living cells in per cent, often relative to untreated cells.

Counter-ions that a name gives are not always drawn. ± gives the uncertainty stated by the source.

Experimental findings from the supplement of paper PMC8877412 are described below.

The experiment concerns NCC-PMP1-C1. Kind of experiment: cell viability relative to DMSO control; higher = less growth inhibition. As to conditions: 10 µM; 72 h. As for the experimental part:
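NCC-PMP1-C1 pseudomyxoma peritonei cells were seeded in 384-well plates coated with Matrigel and MEF (1e4 cells). Viability was read after 72 h by CCK-8 and expressed as % of the DMSO control, mean ± SD of duplicates.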
With `CCc1c2c(nc3ccc(OC(=O)N4CCC(N5CCCCC5)CC4)cc13)-c1cc3c(c(=O)n1C2)COC(=O)[C@]3(O)CC` [Irinotecan HCl Trihydrate], the cell viability is 101 ± 4.5%.

With `CCCCC1C(=O)N(c2ccccc2)N(c2ccccc2)C1=O` [Phenylbutazone], the cell viability stood at 119 ± 5.4%.

On to `CCN(CC)CCNC(=O)c1c(C)[nH]c(/C=C2\C(=O)Nc3ccc(F)cc32)c1C` [Sunitinib Malate], for which the cell viability turned out to be 50.6 ± 16%.

`Nc1ccn([C@@H]2O[C@H](CO)[C@@H](O)C2(F)F)c(=O)n1` [Gemcitabine HCl]: the cell viability stood at 67.5 ± 15%.
